High-throughput results: PubChem, several laboratories
Insulin prom up: insulin promoter activators in MIN6 cells, imaging, high-content screening, mouse beta cells; MIN6 insulin promoter-GFP reporter; hits give high values; z-score at 5 µM; actives 0.3% (n = 190,000);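 active = z-score above 3 at 5 µM with at least 500 cells counted in the well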
HCT116 PTEN-null: growth suppression of PTEN-null HCT116, primary screen, cell-based, CellTiter-Glo; HCT116 PTEN-null viability, 60 h; hits give low values; viability, % at 10 µM; actives 1.2% (n = 140,000); AID 827, 2007;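 active = viability at or below a set limit, 4 SD under the median of all tested compounds, cut at about 3.7% in these data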;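 note: PTEN knockout HCT116 line with beta catenin targeted HCT116 as companion control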
Lmaj promast: Leishmania major promastigote growth inhibition, primary screen. Leishmania major promastigotes, resazurin fluorescence viability. inhibition, % at 10 µM. actives 9% (n = 200,000); in the data active = inhibition above about 50%;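 note: promastigotes grown with compound for 44 hours at 28 °C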
Insulin prom inh: inhibitors of insulin promoter-driven GFP, primary screen, imaging, TRM-6 cells (human fetal islet line), eGFP reporter, cell count. reporter expression induced with tamoxifen. inhibition, % at 2 µM. actives 0.9% (n = 130,000);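 active = inhibition above the mean plus 3 SD, with well images judged a real hit on visual review, cut at about 60% in these data, passing the limit was not always enough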
Autophagy mod: autophagy modulators in MEF cells, primary screen, imaging, high-content, MEF GFP-LC3. MEF GFP-LC3 puncta imaging; test concentration mostly 10 µM. AID 463193, 2010. calls only at 10 µM (by protocol). actives 0.98% (n = 190,000);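 active = percentage of spot-positive cells more than 3 SD above its plate mean, without a fluorescence outlier flag or 80% toxicity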;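 note: spot-positive cell cutoff set from DMSO-treated cells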
bCat KO growth: primary screen for growth suppressors in beta-catenin knockout HCT116 cells (colon tumor, human); viability, % at 10 µM; AID 818, 2007; HCT116 beta-catenin knockout viability, CellTiter-Glo, 60 h; hits give low values; actives 1.5% (n = 140,000);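 active = viability at or under a set limit, the compound median less 4 SD, cut at about 6% in these data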;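 note: 0% = Hyamine 1622 control at 20 µM and 100% = untreated cell control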
Starred values were filed as active, the others as inactive; i = inactive; nt = no result shown; + = active, no number. This is a sample that favours compounds with a hit; in the whole collection about 9.6% have one here.

SMILES	Insulin prom up	HCT116 PTEN-null	Lmaj promast	Insulin prom inh	Autophagy mod	bCat KO growth
Cc1ccc(OCC(O)CN2CCN(Cc3ccc4c(c3)OCO4)CC2)c(C)c1 (stereo unspecified)	-2.6	86	87*	0	i	84
CN1C(c2ccc(F)cc2)=CS/C1=C(\C#N)c1nnc2n1-c1ccccc1SC2	0.06	54	79*	nt	i	39
Cc1ccc(C(=O)Nc2ccccc2C(=O)NC(C(=O)O)C(C)C)cc1 (stereo unspecified)	0.08	0.8*	2	16	i	0.5*
CCc1ccc(N(C2C=CS(=O)(=O)C2)S(=O)(=O)c2ccccc2)cc1 (stereo unspecified)	0.31	92	59*	-35	i	86
Cc1ccc(OCCN2C(=O)c3ccccc3C2=O)c([N+](=O)[O-])c1	0.96	104	-5	-8	i	96
Cn1cc(CN2CCCC(C(=O)c3cccs3)C2)c(-c2cccc(Cl)c2)n1 (stereo unspecified)	0.15	nt	63*	nt	i	nt
Cc1onc(-c2ccccc2Cl)c1C(=O)N/N=C(\N)COc1ccc(Cl)cc1	-0.27	7	84*	19	i	8
Cc1cc(C)n(CC(=O)N/N=C/c2ccc(C)o2)n1	-0.42	94	-8	-33	i	91
CCCNC(=S)N1CCN(Cc2ccc3c(c2)OCO3)CC1	0.2	nt	8	-27	i	nt
NC(=O)CCN1CCN(CCOC2Cc3cc(Cl)ccc3Sc3ccccc32)CC1 (stereo unspecified)	-4.2	62	91*	-31	i	66
O=C(COc1ccccc1)N1CCN=C1SCc1cccnc1	0.46	94	65*	nt	i	104
COC(=O)c1ccc(C2/C(=C(\O)c3cccc(OC)c3)C(=O)C(=O)N2CCCN2CCOCC2)cc1 (stereo unspecified)	0.47	100	-1	nt	i	102
CCC(=O)Oc1ccc2oc(=O)cc(C)c2c1	0.69	105	-6	33	i	89
Cc1ccc(C(=O)NCCCN2CCOCC2)cc1	nt	nt	8	-19	i	nt
CCN(CC)CCn1c(=N)n(CC(O)c2ccc(OC)c(OC)c2)c2ccccc21 (stereo unspecified)	-0.12	nt	-5	-47	i	nt
CSc1nnc(-c2sc3cc(Cl)ccc3c2Cl)n1C	-0.61	74	9	-6	i	64
Cc1ccc(S(=O)(=O)N(C)C)cc1NS(=O)(=O)c1ccc(Cl)s1	0.11	109	69*	41	i	94
CCC(=O)NC(=S)Nc1ccc(NC(=S)NC(=O)c2ccccc2)cc1	-0.67	nt	-4	29	i	nt
C=C(C(=O)c1ccccc1)C(CC(=O)c1ccccc1)c1ccccc1 (stereo unspecified)	0.05	3.1*	82*	nt	i	4.8*
Cn1c(-c2ccc3c(c2)OCO3)cnc1NCc1ccccc1	-0.59	79	63*	6	i	75
Cc1cccc(N=C(NO)c2nonc2N)c1	0.88	97	-5	-7	i	102
Cc1ccc2[nH]c3c(=S)nc[nH]c3c2c1	-0.08	100	-3	78*	i	90
O=C(Nc1nnc(C2CC2)s1)c1ccc(S(=O)(=O)c2ccccc2)cc1	-0.11	95	-6	-56	i	94
N#CCCN(CCN1CCCC1)S(=O)(=O)c1ccc(-c2ccc([N+](=O)[O-])cc2)cc1	-0.24	nt	93*	28	i	nt
CCN(CC)CCCN=Cc1c(O)n(-c2c(C)cccc2C)c(=O)c2ccccc12	-0.17	nt	nt	nt	nt	nt
Cc1cccc(NC(=O)CN2C(=O)S/C(=C\c3cc(C)n(C)c3C)C2=O)c1	0.39	102	4	nt	i	102
CCNc1nc(NCC)nc(SCCOC(=O)Nc2ccc(Cl)cc2Cl)n1	-0.21	86	3	-29	i	87
C[N+]1(CC(=O)OC2CCCCCCCCCCC2)CCCC1	nt	nt	100*	-30	i	nt
CS(=O)(=O)Nc1ccccc1C(=O)Nc1cccc(Cl)c1	-0.32	61	-7	-120	i	71
COc1ncnc2c1oc1ccccc12	nt	nt	-3	21	i	nt
